Where “and” joins values, the source holds several entries; their conditions need not be identical. Equal values may be shown once. Inconclusive results are not listed. Values without a mark were called inactive. Calls of active or inactive are those of the source. The call rests on the fitted dose curve; in most records, active means well fitted curve in the direction sought with a large enough effect; inconclusive means small, poorly fitted or top-dose-only effect, or another doubt; inactive means no such curve, though single readings can be large; an effect the other way counts as inactive or inconclusive.

One experiment deals with CRL-7250. Nature of the experiment: Cytotoxic Profiling of Annotated Libraries Using Quantitative High-Throughput Screening (AID 1296008). Further: nearly all actives have a fitted effect of over 60% in size. Further: potency means the concentration at half of the fitted maximal effect. On max response: on the % scale 0 is the no-effect control and ±100 the full control effect. To be noted: Five cell lines viability, CellTiter-Glo ATP luminescence, 48-72 h; max response: active compounds read low. A digest of the protocol:
(§1)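 Cytotoxicity was measured as CellTiter-Glo ATP luminescence, read after 10 min at room temperature. Compound treatment of the cells lasted 48 or 72 hr at 37 degrees Celsius in a qHTS format.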
In general terms: Cellular ATP, detected with luciferase, serves as a proxy for viable cell number.

A further experiment deals with HEK293. Described as above. The settings on record: Five cell lines viability, CellTiter-Glo ATP luminescence, 48-72 h; max response: active compounds read low. A digest of the protocol: as §1
Experiment [1] relates to HaCat. Described as above. The settings on record: Five cell lines viability, CellTiter-Glo ATP luminescence, 48-72 h; max response: active compounds read low. A digest of the protocol: as §1
The next experiment concerns KB-3-1. The description is as above. To be noted: Five cell lines viability, CellTiter-Glo ATP luminescence, 48-72 h; max response: active compounds read low. A digest of the protocol:
as §1

Experiment [2] concerns NIH3T3. The description is as above. To be noted: Five cell lines viability, CellTiter-Glo ATP luminescence, 48-72 h; max response: active compounds read low. A digest of the protocol: as §1
In experiment [3] the test system is HACAT. Description: qHTS assay to identify novel small-molecules to repurpose for Merkel cell carcinoma treatment (AID 1296009). Further: nearly all actives have a fitted effect of over 60% in size. Further: potency means the concentration at half of the fitted maximal effect. To be noted: MCC and control cell lines, CellTiter-Glo viability, 72 h; at 44.8 µM (top of the series) unless noted. A digest of the protocol: (§2)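 After compound transfer in DMSO, plates were kept 72 hr at 37 degree celsius. Luminescent ATP signal from CellTiter-Glo served as viability measure, normalized against DMSO and no-cell controls.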
(In general: In qHTS, concentration-response curves come from the screen itself.)

In another experiment the test system is MCC-13. The experiment is described as above. To be noted: MCC and control cell lines, CellTiter-Glo viability, 72 h; series mostly up to 46 µM. A digest of the protocol:
as §2

In another experiment the test system is MCC-26. Described as above. To be noted: MCC and control cell lines, CellTiter-Glo viability, 72 h; series mostly up to 46 µM. A digest of the protocol:
as §2

Another experiment concerns MKL-1. The description is as above. The settings on record: MCC and control cell lines, CellTiter-Glo viability, 72 h; series mostly up to 46 µM. A digest of the protocol:
as §2

For a further experiment, the system named is MKL-2. The experiment is described as above. To be noted: MCC and control cell lines, CellTiter-Glo viability, 72 h; series mostly up to 46 µM. A digest of the protocol: as §2
The next experiment deals with UISO. The description is as above. The settings on record: MCC and control cell lines, CellTiter-Glo viability, 72 h; series mostly up to 46 µM. A digest of the protocol: as §2
The test system of the next experiment is WaGa. Described as above. The settings on record: MCC and control cell lines, CellTiter-Glo viability, 72 h; series mostly up to 46 µM. A digest of the protocol:
as §2

For a further experiment, the system named is C33A. Description: Primary qHTS to identify gynecologic anti-cancer compounds using libraries of approved drugs and bioactive compounds (AID 1345084). Further: nearly all actives have a fitted effect of over 55% in size. Further: potency means the concentration at half of the fitted maximal effect. The settings on record: Gynecologic cancer cell panel viability, ATPlite luminescence, 48 h; series mostly up to 57.5 µM. A digest of the protocol:
(§3)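 48 h compound exposure at 37 C, 5% CO2; five-point qHTS. ATPlite luminescence readout of cell ATP.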

Another experiment has as its system CAOV3. Described as above. The settings on record: Gynecologic cancer cell panel viability, ATPlite luminescence, 48 h; series mostly up to 57.5 µM. A digest of the protocol:
as §3

Another experiment has as its system CASKI. The experiment is described as above. To be noted: Gynecologic cancer cell panel viability, ATPlite luminescence, 48 h; series mostly up to 57.5 µM. A digest of the protocol:
as §3

The subject of experiment [4] is NIH3T3. Nature of the experiment: qHTS assay to identify novel small-molecules to repurpose for Merkel cell carcinoma treatment (AID 1296009). Further: nearly all actives have a fitted effect of over 60% in size. Further: potency means the concentration at half of the fitted maximal effect. The settings on record: MCC and control cell lines, CellTiter-Glo viability, 72 h; at 44.8 µM (top of the series) unless noted. A digest of the protocol:
as §2

The next experiment relates to TAB113. Description: qHTS profiling for inhibitors of Plasmodium falciparum proliferation (AID 504749).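 Further: 0% = DMSO vehicle and full inhibition = artemisinin control; nearly all actives have a fitted effect of over 60% in size.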 The settings on record: P. falciparum in erythrocytes, SYBR Green DNA, 72 h; series mostly up to 28.7 µM. A digest of the protocol:
(§4)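 Three-day growth assay of blood-stage parasites in erythrocytes (0.3% parasitemia, 2.5% hematocrit) at 37 C, 5% CO2, quantified by SYBR Green DNA staining after overnight detergent lysis.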

Another experiment relates to TAB165. The description is as above. To be noted: P. falciparum in erythrocytes, SYBR Green DNA, 72 h; series mostly up to 28.7 µM. A digest of the protocol:
as §4

For another experiment, the system named is W2. The experiment is described as above. To be noted: P. falciparum in erythrocytes, SYBR Green DNA, 72 h; series mostly up to 28.7 µM. A digest of the protocol:
as §4

`NC[C@H]1O[C@H](O[C@H]2[C@H](O)[C@@H](O[C@H]3O[C@H](CO)[C@@H](O)[C@H](N)[C@H]3O)[C@H](N)C[C@@H]2N)[C@H](N)[C@@H](O)[C@@H]1O`: the max response in the experiment with CRL-7250 was -9.82%; with HEK293 it was -0.173%; in the experiment with KB-3-1, -1.35% and -3.36%; in the experiment on NIH3T3 [2] it was 1.61%. The call in the experiment with HaCat [1] was inactive. The outcome in the experiment on HACAT [3] is “inactive [at 17.4 µM]”. Besides, the Potency result with MCC-13, with MCC-26, with MKL-1, with MKL-2, in the experiment on UISO and with WaGa was “inactive” throughout. The Potency result with C33A, with CAOV3 and in the experiment on CASKI was “inactive” throughout.
In the case of `CC(=O)O[C@]1(C(C)=O)CC[C@H]2[C@@H]3C[C@H](C)C4=CC(=O)CC[C@]4(C)[C@H]3CC[C@@]21C`, the compound was classed as inactive with CRL-7250, in the experiment on KB-3-1, in the experiment on NIH3T3 [2] and in the experiment on NIH3T3 [4]. In addition, the Potency in the experiment on HEK293 is 15000 nM (active). In addition, the max response was -32.7% and 2.19% in the experiment on HaCat [1]; 9.44% with KB-3-1; -18.3% in the experiment on NIH3T3 [2]. Moreover, the Potency entry with MCC-13, with MCC-26, with MKL-1, in the experiment on MKL-2, in the experiment on UISO and in the experiment on WaGa was “inactive” in each case. The Potency result in the experiment with C33A, in the experiment with CAOV3 and in the experiment with CASKI was “inactive” each time.
Consider `O=C1OC2(c3ccc(O)cc3Oc3cc(O)ccc32)c2ccccc21`, for which the max response is -1.47% in the experiment on CRL-7250; -1.16% in the experiment with HEK293; -26.2% in the experiment on HaCat [1]; -10.5% with KB-3-1; -4.38% with NIH3T3 [2]. Moreover, the Potency result in the experiment with MCC-13, with MKL-1, in the experiment with MKL-2, in the experiment on UISO, with WaGa and in the experiment on C33A was “inactive” in each case. For the same compound, the Potency result in the experiment on CAOV3 and in the experiment on CASKI was “inactive” in each case.
Take `Cc1ccc(Nc2c(F)cccc2Cl)c(CC(=O)O)c1`: the compound was called inactive in the experiment on CRL-7250, in the experiment with HaCat [1] and with HACAT [3]. Further, the max response in the experiment on HEK293 was 2.42%; in the experiment with KB-3-1, -12.9% and 2.03%; with NIH3T3 [2] it was 2.46%. Further, the Potency result in the experiment with MCC-13, with MKL-1, with MKL-2, in the experiment on UISO, in the experiment with WaGa and in the experiment with C33A was “inactive” each time. Further, the Potency entry in the experiment on CAOV3 and in the experiment on CASKI was “inactive” throughout.
For the compound `CCCCCCCCCCCCCCCCCC(=O)OCC(O)CO` (stereo not drawn), the Potency entry in the experiment on TAB113, in the experiment on TAB165, in the experiment with W2, in the experiment with MCC-13, in the experiment on MCC-26 and with MKL-1 was “inactive” in each case. In addition, the Potency result in the experiment on MKL-2, in the experiment with UISO, with WaGa, with C33A, in the experiment with CAOV3 and in the experiment on CASKI was “inactive” throughout. In the experiment on CRL-7250, the compound was called inactive. In addition, the max response in the experiment with HEK293 is -6.82%; with HaCat [1] it was 4.32%; in the experiment with KB-3-1, -3.37%; with NIH3T3 [2], 1.82%.
Regarding `COc1cccc2c1C(=O)c1c(O)c3c(c(O)c1C2=O)C[C@@](O)(C(=O)CO)C[C@@H]3O[C@H]1C[C@H](N)[C@H](O)[C@H](C)O1`, the Potency was 1330 nM (active) in the experiment on CRL-7250; 266 nM (active) in the experiment on HEK293; 944 nM (active) in the experiment with HaCat [1]; 150 nM (active) with NIH3T3 [2]; 5960 nM (active) with MCC-13; 2110 nM (active) with MCC-26. Further, the Potency in the experiment on MKL-1 was 211 nM (active); with UISO, 750 nM (active); in the experiment with C33A, 2820 nM (active); in the experiment on CAOV3, 2510 nM (active); in the experiment on CASKI, 2000 nM (active). The max response with KB-3-1 is -13.1%.

The values are drawn from PubChem BioAssay (NCATS).
